Results taken from PubChem BioAssay AID493231 (Broad Institute, 2011).
Entries with a potency or affinity are not part of this list. Activity calls are given as the source filed them. The rule behind the calls is not given here.

target: Acyl-homoserine lactone acylase PvdQ (Pseudomonas aeruginosa (strain ATCC 15692 / DSM 22644 / CIP 104116 / JCM 14847 / LMG 12228 / 1C / PRS 101 / PAO1)) (UniProt Q9I194); test: PvdQ acylase enzyme activity blockers – biochemical, fluorescence, plate reader and imaging, cherry-picks, dose response (AID 493231); settings: purified PvdQ acylase, fluorogenic substrate; series mostly up to 10 µM; activity change, negative = inhibition: at the top concentration;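 note: 0% = neutral control wells and -100% = reference inhibitor wells; more negative values mean stronger inhibition of the acylase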
Sequence (Q9I194 whole entry, looked up): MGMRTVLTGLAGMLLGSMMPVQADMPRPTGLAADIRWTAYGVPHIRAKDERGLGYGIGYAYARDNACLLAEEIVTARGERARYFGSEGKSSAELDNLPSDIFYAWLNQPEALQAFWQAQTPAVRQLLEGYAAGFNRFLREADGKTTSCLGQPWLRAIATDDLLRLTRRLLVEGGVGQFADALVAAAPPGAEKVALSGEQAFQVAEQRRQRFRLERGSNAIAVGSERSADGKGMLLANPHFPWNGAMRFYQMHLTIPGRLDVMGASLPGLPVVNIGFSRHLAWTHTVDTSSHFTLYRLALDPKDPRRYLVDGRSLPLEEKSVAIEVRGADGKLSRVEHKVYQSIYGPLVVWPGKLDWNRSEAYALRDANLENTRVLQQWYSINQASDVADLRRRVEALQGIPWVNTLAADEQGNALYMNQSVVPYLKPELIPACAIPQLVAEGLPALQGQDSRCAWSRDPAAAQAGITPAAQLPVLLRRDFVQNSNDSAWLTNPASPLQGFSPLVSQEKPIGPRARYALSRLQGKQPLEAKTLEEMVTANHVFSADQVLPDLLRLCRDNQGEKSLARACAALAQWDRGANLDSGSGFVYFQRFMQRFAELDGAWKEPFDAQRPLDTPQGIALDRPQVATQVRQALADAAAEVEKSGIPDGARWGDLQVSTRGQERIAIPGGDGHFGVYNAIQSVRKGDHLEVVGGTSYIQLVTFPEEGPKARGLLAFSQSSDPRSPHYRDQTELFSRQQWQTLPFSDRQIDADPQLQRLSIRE

Activity change, negative = inhibition, inactive:
CC(C)CCN(CCC(C)C)C(CO)(CO)CO 2.29 unspecified
Cc1ccc(SCC(=O)Nc2ccc(F)cc2[N+](=O)[O-])cc1C 12.6 unspecified
Cc1nn(S(=O)(=O)c2ccccc2)c(C)c1S(=O)(=O)N1CCOCC1 14.9 unspecified
CC(=O)Nc1nc(-c2ccc(Cl)cc2)ns1 4.38 unspecified
Cc1ccc2[nH]c(=O)c3cc(C(=O)NC(C)C)sc3c2c1 -10 unspecified
CCOC(=O)C(Oc1ccc(=O)[nH]n1)C(C)=O (stereo not given) -0.403 unspecified
CC[N+](CC)(CC)C/C=C/CN1CCCCC1 11.5 unspecified
NC(=O)c1cc(Sc2ccccc2)nc2ccccc12 9.91 unspecified
O=C(/C=C/c1ccc(Cl)cc1)N1CCN(c2ccccc2[N+](=O)[O-])CC1 -7.05 unspecified
Cc1ccc(CCNC(=O)CCS(=O)(=O)c2ccc(Br)cc2)cc1 -5.93 unspecified
COc1cccc(Nc2nc(Nc3ccc(Cl)c(C(=O)O)c3)nc(C)c2[N+](=O)[O-])c1 -0.579 unspecified
CN(c1ccc(C(=O)NC2CC3CCC2C3)cc1)S(C)(=O)=O (stereo not given) 0.643 unspecified
C=CCC1S/C(=N/N=C/c2cccs2)NC1=O (stereo not given) 3.34 unspecified
O=C1CCC(=O)N1CCSC(=S)N1CCSCC1 -0.632 unspecified
Cc1cc(C)nc(NS(=O)(=O)c2ccc(NC(=O)c3ccc(N4C(=O)CCC4=O)cc3)cc2)n1 3.67 unspecified
COc1ccc(OCCCC(=O)Nc2cccc(SC)c2)cc1 -103 unspecified
COc1ccc(CN2CCCC(C(=O)c3cccc(OC(C)C)c3)C2)cc1Cn1cccn1 (stereo not given) 5.43 unspecified
c1ccc(-c2cnc(C3CCCCC3)o2)cc1 -5.14 unspecified
Cc1cc(NC(=O)c2ccc(Br)c([N+](=O)[O-])c2)no1 7.95 unspecified
O=C(NCCCn1ccnc1)c1nn2c(C(F)(F)F)cc(-c3ccccc3)nc2c1Cl 4.84 unspecified
CN(C)CCN(C(=O)C1=COCCO1)c1nc2ccc(Cl)cc2s1 11.4 unspecified
O=C(Nc1cccc(Br)c1)c1ccc2c(c1)SC1=NS(=O)(=O)CCN12 6.99 unspecified
COc1cc(NC(=S)NC2CC(C)(C)NC(C)(C)C2)cc(OC)c1 -1.35 unspecified
CCCc1nc2sc3ccccc3c(=O)c2c(=O)n1Cc1ccccc1 11 unspecified
O=C1OC(Nc2ccc3c(c2)OCO3)c2ccccc21 (stereo not given) -6.13 unspecified
CCOc1ccccc1-c1cc(-c2n[nH]c(=S)n2CC)c2ccccc2n1 3.92 unspecified
COc1ccccc1N(CC(O)Cn1ccnc1C)S(=O)(=O)c1ccccc1 (stereo not given) -1.57 unspecified
Cn1c(=O)c2c(ncn2CC(=O)OCC(=O)NCc2ccc(Cl)cc2)n(C)c1=O 12.1 unspecified
Cc1cccc2c(=O)cc(C)n(Cc3ccccc3)c12 -1.24 unspecified
COC(=O)c1sccc1N/N=C/c1ccc(OC)c(OC)c1OC 10 unspecified
COc1ccc(-c2cc3cccc(OC)c3oc2=O)cc1 -101 unspecified
CN(c1ccc(C(=O)Nc2ccc3c(c2)OCCO3)cc1)S(C)(=O)=O -1.33 unspecified
CCOC(=S)SCC(=O)Nc1nccs1 -10.6 unspecified
S=C(NCc1ccc2c(c1)OCO2)Nc1ccc2nsnc2c1 10.7 unspecified
CCOC(=O)c1ccc(N2CCN(c3ccccc3F)CC2)c(NC(=O)Nc2cccc(OC)c2)c1 -5.01 unspecified
